Potency and affinity values are given separately. Results filed as inconclusive are left out. Calls of active or inactive are those of the source.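 Rule for the calls: active = compounds lowering the FRET ratio whose fitted half-maximal concentration is at most twice their top tested dose; inconclusive = flat partial drop between 30 and 70 percent, or bad fit; inactive = the rest.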
Molecular target: Voltage-dependent L-type calcium channel subunit alpha-1D (Homo sapiens) (UniProt Q01668)
Assay: inhibitors of CaV1.3 ICDI-IQ binding, dose response, cell-based, HEK293, YFP-IQ/CFP-ICDI FRET, cherry-picks (AID 1053205);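 note: 0% = median of neutral control wells and -100% = median of positive control wells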
Settings: HEK293 YFP-IQ/CFP-ICDI FRET ratio, 10 min; series mostly up to 35 µM

Sequence of Voltage-dependent L-type calcium channel subunit alpha-1D (Homo sapiens) (Q01668 whole entry, looked up): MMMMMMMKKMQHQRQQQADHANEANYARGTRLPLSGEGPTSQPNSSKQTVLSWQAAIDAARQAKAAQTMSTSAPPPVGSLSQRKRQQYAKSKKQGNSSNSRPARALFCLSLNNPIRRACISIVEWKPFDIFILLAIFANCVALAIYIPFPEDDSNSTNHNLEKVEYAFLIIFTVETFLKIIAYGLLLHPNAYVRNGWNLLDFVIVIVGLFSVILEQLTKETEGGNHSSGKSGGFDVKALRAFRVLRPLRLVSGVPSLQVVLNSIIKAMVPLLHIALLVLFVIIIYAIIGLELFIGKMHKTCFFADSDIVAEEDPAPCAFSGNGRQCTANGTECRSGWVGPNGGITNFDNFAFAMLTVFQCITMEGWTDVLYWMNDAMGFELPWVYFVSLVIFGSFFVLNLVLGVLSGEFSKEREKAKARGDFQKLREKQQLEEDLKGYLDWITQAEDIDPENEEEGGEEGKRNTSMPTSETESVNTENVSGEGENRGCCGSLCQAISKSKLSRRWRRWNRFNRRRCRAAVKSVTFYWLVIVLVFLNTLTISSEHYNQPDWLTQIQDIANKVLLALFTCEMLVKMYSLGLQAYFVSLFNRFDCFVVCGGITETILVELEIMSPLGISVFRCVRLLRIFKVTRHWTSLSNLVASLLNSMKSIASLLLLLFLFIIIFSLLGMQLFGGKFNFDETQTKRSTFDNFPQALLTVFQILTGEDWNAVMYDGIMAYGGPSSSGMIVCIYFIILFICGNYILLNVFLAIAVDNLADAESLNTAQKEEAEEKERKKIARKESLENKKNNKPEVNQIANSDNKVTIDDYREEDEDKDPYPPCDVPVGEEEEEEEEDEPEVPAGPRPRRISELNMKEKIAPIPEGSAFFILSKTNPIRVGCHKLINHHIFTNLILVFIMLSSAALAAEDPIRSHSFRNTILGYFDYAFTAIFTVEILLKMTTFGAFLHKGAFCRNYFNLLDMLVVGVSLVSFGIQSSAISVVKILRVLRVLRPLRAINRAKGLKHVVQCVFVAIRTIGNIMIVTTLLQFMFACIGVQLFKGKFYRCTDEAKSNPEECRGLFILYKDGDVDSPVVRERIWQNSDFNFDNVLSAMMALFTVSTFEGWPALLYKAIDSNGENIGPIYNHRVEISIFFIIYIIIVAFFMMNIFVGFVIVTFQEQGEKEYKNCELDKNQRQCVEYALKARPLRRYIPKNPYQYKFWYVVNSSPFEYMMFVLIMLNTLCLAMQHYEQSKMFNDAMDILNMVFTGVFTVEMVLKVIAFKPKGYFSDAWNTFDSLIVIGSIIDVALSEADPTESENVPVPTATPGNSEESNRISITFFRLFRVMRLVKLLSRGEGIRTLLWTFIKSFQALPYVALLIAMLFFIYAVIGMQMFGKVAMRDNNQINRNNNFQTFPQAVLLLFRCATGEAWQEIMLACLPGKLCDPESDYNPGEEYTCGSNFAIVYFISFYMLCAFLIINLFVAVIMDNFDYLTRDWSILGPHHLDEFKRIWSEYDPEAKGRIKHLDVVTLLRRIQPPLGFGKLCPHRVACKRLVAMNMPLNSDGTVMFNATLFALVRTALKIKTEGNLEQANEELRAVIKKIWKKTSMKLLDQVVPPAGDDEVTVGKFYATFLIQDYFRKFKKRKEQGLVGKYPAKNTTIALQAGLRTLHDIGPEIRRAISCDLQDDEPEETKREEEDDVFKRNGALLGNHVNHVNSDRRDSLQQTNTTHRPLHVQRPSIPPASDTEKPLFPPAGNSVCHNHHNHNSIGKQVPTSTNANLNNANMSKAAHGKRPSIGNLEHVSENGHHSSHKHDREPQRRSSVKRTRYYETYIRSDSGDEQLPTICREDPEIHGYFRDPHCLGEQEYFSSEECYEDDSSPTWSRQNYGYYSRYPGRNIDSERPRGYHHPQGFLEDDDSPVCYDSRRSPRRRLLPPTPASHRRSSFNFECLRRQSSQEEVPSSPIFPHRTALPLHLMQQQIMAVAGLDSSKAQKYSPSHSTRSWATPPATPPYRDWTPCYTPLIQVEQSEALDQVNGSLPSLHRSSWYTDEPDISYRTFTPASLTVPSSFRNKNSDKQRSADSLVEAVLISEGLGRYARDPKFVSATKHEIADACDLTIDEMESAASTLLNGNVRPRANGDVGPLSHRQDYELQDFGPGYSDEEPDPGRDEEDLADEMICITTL

outcome, inactive:
C/C(=N\NC(=O)CC#N)c1cc2ccc(O)cc2oc1=O
COc1ccc(CCNC(=O)c2cc(S(=O)(=O)N3CCCCC3)c[nH]2)cc1OC
Cc1cc(=O)oc2cc(OC(=O)c3cncc(Br)c3)ccc12
CCOc1ccc(C2C(C#N)=C(N)Oc3cc(O)ccc32)cc1OCC (configuration not stated)
CCOC1=NN(c2ncc(C(F)(F)F)cc2Cl)C(=O)C1
COc1cc(/C=C(\C#N)C(=O)NC(C)C)cc(Cl)c1O
CCOc1ccc2nc(NCCNC(=O)CC)c(C#N)cc2c1
Cn1cc(C(c2ccccc2OCC(=O)O)c2cn(C)c3ccccc23)c2ccccc21
CC/C(C)=N\Nc1nc(-c2cc3cc(OC)ccc3oc2=O)cs1
O=c1oc2cc(O)ccc2cc1S(=O)(=O)c1ccccc1
O=c1[nH]c(Nc2ccccc2Cl)cc2ccccc12
N#CC(C#N)=C1C=CC=CN1/C(=C\c1ccccc1)C(=O)c1cccs1
O=[N+]([O-])c1cccc(Nc2c3ccccc3nc3ccccc23)c1
Cc1c(C(=O)NCc2ccc3c(c2)OCCO3)sc(=O)n1Cc1ccccc1F
C=CCN1C(=S)CC(c2ccccc2)=Nc2ccccc21
Cc1ccc(O)c(NC(=S)NC(=O)COc2ccc(Br)cc2)c1
Nc1cccc2c1C(=O)N(c1ccccc1)C2=O
CC(=O)c1cccc(-c2ccnc3c2CC(C(=O)NCc2ccc(F)c(F)c2)O3)c1 (configuration not stated)
Cc1c(C(=O)NCc2ccc(Cl)c(Cl)c2)sc(=O)n1Cc1cccc(F)c1
COc1ccc(C[C@H]2CN3C(=NC[C@@H]3Cc3ccccc3)N2CCNC(=O)CCC2CCCCC2)cc1
C=CCn1c(=N)c(C#N)cc2c(=O)n3ccccc3nc21
COc1ccccc1C(=O)c1cc2ccc(O)cc2oc1=O
CCOC(=O)C(NC(=O)c1ccccc1)(OCC1(CC)COC1)C(F)(F)F (configuration not stated)
O=C(O)c1ccc(N/N=C/c2ccc(-c3ccccc3Cl)o2)cc1
Cc1ccc(-n2nnnc2CNC(=O)C(=O)c2c[nH]c3ccccc23)cc1C
Nn1c(SCC(=O)N2CCCC2)nnc1-c1cccs1
Cc1cc(CNC(=O)c2ccc3c(c2)OCO3)c2ccccc2n1
COc1ccc(S(=O)(=O)N2CCCC2CNC(=O)C(=O)NC2CCCC2)cc1 (configuration not stated)
CCc1nc(SCC(=O)c2ccccc2)c2ccccc2n1
CCc1cccc(OC2OC(CO)C(O)C(O)C2NC(C)=O)c1 (configuration not stated)
CCN(c1ccccc1)S(=O)(=O)c1ccc(OC)c(NC(=O)CN(C)C)c1
Cc1ccc2c(c1)-c1c(cnn1CC(=O)Nc1ccccc1N1CCN(C)CC1)CO2
COc1ccc(Br)c(Cn2c(C)c(C(=O)NCc3ccc4c(c3)OCCO4)sc2=O)c1
Cc1nc2ccccc2c2oc(C(=O)NCCCN3CCC(C)CC3)cc12
CC1CCCCC1NC(=O)CN1C(=O)c2cccc(N)c2C1=O (configuration not stated)

FRET change, negative = inhibition, inactive:
CCOC(=O)c1cc2c(=O)n3ccccc3nc2n(C(C)C)c1=NC(=O)c1ccco1 208% [at 8 µM]
COc1ccc(CNC(=O)c2sc(=O)n(Cc3ccc(C)cc3)c2C)cc1OC 4.95% [at 8 µM]

— PubChem BioAssay AID1053205 (Broad Institute, 2014)
